PubChem BioAssay AID1159580 (chemical genetic matrix, 2015)
Where “and” joins values, the source holds several entries; their conditions need not be identical. Equal values may be shown once. In all, about 5,500 compounds went through this assay and about 2,000 (36%) were called active. About 18% were inconclusive and are not listed. Cut-off read from the data, not from the text of the source: active = normalized growth mostly below about 0.91 (no sharp cut-off); inconclusive = no clear call, values can overlap the other calls; inactive = mostly above about 0.92. The list shows a part of the results. A structure can be active in one record and inactive in another.

Assay: chemical genetic growth profiling, strain panel (AID 1159580);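 note: tested at 20 µM; growth read once vehicle control cultures reached saturation at 30 °C; 1 = growth at the plate median or of vehicle wells; lower values mean less growth of the strain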
Details: S. cerevisiae deletion strains, growth OD

Measured: normalized growth

Clc1ccccc1C(c1ccccc1)(c1ccccc1)n1ccnc1
0.0559 (active) and 0.976 (inactive): locus YMR263W, strain SAP30, stronger effect = lower value
inactive: locus YOL012C, strain htz1 0.23
active: locus YJR066W, strain TOR1, stronger effect = lower value 0.016 | locus YKL009W, strain mrt4, stronger effect = lower value 0.0996 | locus YKL068W, stronger effect = lower value 0.0901 | locus YKL085W, strain MDH1 (second series), stronger effect = lower value 0.0744 | locus YKL085W, strain MDH1, stronger effect = lower value 0.0744 | locus YKL160W, strain elf1, stronger effect = lower value 0.0633 | locus YKR001C, strain vps1, stronger effect = lower value 0.0631 | locus YKR026C, strain gcn3, stronger effect = lower value 0.0593 | locus YKR091W, strain srl3, stronger effect = lower value 0.0594 | locus YLL001W, strain dnm1, stronger effect = lower value 0.0628 | locus YLL026W, stronger effect = lower value 0.0716 | locus YLL041C, strain sdh2, stronger effect = lower value 0.0574 | locus YLR027C, strain aat2, stronger effect = lower value 0.0566 | locus YLR039C, strain RIC1, stronger effect = lower value 0.0954 | locus YLR058C, strain SHM2, stronger effect = lower value 0.048 | locus YLR102C, strain apc9, stronger effect = lower value 0.0623 | locus YLR113W, strain HOG1, stronger effect = lower value 0.156 | locus YLR221C, strain rsa3, stronger effect = lower value 0.0591 | locus YLR258W, strain gsy2, stronger effect = lower value 0.0599 | locus YLR262C, strain YPT6 (second series), stronger effect = lower value 0.0778 | locus YLR262C, strain YPT6, stronger effect = lower value 0.109 | locus YLR268W, strain sec22, stronger effect = lower value 0.0686 | locus YLR320W, strain mms22, stronger effect = lower value 0.0761 | locus YLR330W, strain CHS5, stronger effect = lower value 0.0528 | locus YLR342W, strain FKS1 (second series), stronger effect = lower value 0.0674 | locus YLR342W, strain FKS1, stronger effect = lower value 0.0672 | locus YLR357W, strain rsc2, stronger effect = lower value 0.126 | locus YLR370C, strain arc18, stronger effect = lower value 0.0649 | locus YLR371W, strain rom2, stronger effect = lower value 0.0633 | locus YLR384C, strain iki3, stronger effect = lower value 0.0655 | locus YLR418C, strain cdc73, stronger effect = lower value 0.0956 | locus YML016C, strain PPZ1, stronger effect = lower value 0.0479 | locus YML032C, strain rad52, stronger effect = lower value 0.0691 | locus YML120C, strain ndi1, stronger effect = lower value 0.058 | locus YML124C, strain tub3, stronger effect = lower value 0.0616 | locus YMR058W, strain fet3, stronger effect = lower value 0.0615 | locus YMR078C, strain ctf18, stronger effect = lower value 0.0734 | locus YMR125W, strain sto1, stronger effect = lower value 0.0678 | locus YMR129W, stronger effect = lower value 0.0585 | locus YMR205C, strain PFK2, stronger effect = lower value 0.0848 | locus YMR223W, strain ubp8, stronger effect = lower value 0.0652 | locus YMR231W, strain pep5, stronger effect = lower value 0.0713 | locus YMR307W, strain GAS1, stronger effect = lower value 0.125 | locus YNL067W, strain RPL9B, stronger effect = lower value 0.0471 | locus YNL071W, strain lat1, stronger effect = lower value 0.0635 | locus YNL153C, strain GIM3, stronger effect = lower value 0.695 | locus YNL175C, strain NOP13, stronger effect = lower value 0.0913 | locus YNL183C, strain NPR1, stronger effect = lower value -0.00509 | locus YNL197C, strain WHI3, stronger effect = lower value 0.0874 | locus YNL209W, strain ssb2, stronger effect = lower value 0.0647 | locus YNL224C, strain SQS1, stronger effect = lower value 0.109 | locus YNL233W, strain BNI4, stronger effect = lower value 0.0563 | locus YNL248C, strain rpa49, stronger effect = lower value 0.0733 | locus YNL250W, strain rad50, stronger effect = lower value 0.0869 | locus YNL271C, strain bni1, stronger effect = lower value 0.0905 | locus YNL298W, strain CLA4, stronger effect = lower value 0.0742 | locus YNL307C, strain MCK1, stronger effect = lower value 0.0679 | locus YNL322C, strain KRE1 (second series), stronger effect = lower value 0.0616 | locus YNR049C, strain mso1, stronger effect = lower value 0.0594 | locus YNR052C, strain pop2, stronger effect = lower value 0.0613 | locus YOL006C, strain TOP1, stronger effect = lower value 0.115 | locus YOL147C, strain pex11, stronger effect = lower value 0.0589 | locus YOR001W, strain rrp6, stronger effect = lower value 0.075 | locus YOR061W, strain CKA2, stronger effect = lower value 0.0463 | locus YOR069W, strain VPS5, stronger effect = lower value 0.0473 | locus YOR070C, strain gyp1, stronger effect = lower value 0.0595 | locus YOR080W, strain dia2, stronger effect = lower value 0.0658 | locus YOR083W, strain WHI5 (second series), stronger effect = lower value 0.0984 | locus YOR083W, strain WHI5, stronger effect = lower value 0.0702 | locus YOR106W, strain vam3, stronger effect = lower value 0.0682 | locus YOR136W, strain idh2, stronger effect = lower value 0.0727 | locus YOR144C, strain elg1, stronger effect = lower value 0.0577 | locus YOR184W, strain ser1, stronger effect = lower value 0.0702 | locus YOR231W, strain MKK1, stronger effect = lower value 0.117 | locus YOR265W, strain rbl2, stronger effect = lower value 0.0588 | locus YOR270C, strain vph1, stronger effect = lower value 0.092 | locus YOR290C, strain snf2, stronger effect = lower value 0.0637 | locus YOR316C, strain cot1, stronger effect = lower value 0.0603 | locus YPL051W, strain arl3, stronger effect = lower value 0.0647 | locus YPL055C, strain LGE1, stronger effect = lower value 0.0751 | locus YPL078C, strain atp4, stronger effect = lower value 0.0637 | locus YPL106C, strain sse1, stronger effect = lower value 0.0995 | locus YPL240C, strain hsp82, stronger effect = lower value 0.0582 | locus YPL256C, strain CLN2, stronger effect = lower value 0.127 | locus YPR119W, strain clb2, stronger effect = lower value 0.0642 | locus YPR141C, strain kar3, stronger effect = lower value 0.096 | locus YPR163C, strain tif3, stronger effect = lower value 0.0728 | locus YPR167C, strain met16, stronger effect = lower value 0.0634 | strain wtn01, stronger effect = lower value 0.0677
